# Screening data (PubChem)
# Only some compounds are listed: those with a hit (about 3.1% of all), similar ones and a draw of the others.
# FAS-TE inh: blocks the thioesterase domain of human fatty acid synthase; P49327; recombinant FAS-TE, OMFH fluorogenic substrate, fluorescence endpoint; inhibition, % at 15 µM; hit rate 0.67% among 360,000; AID 602261;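 active = compounds whose normalised, plate-corrected inhibition of enzyme fluorescence in the single-dose primary screen is 50% or more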;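 note: 0% = DMSO with enzyme and 100% = substrate without enzyme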
# ATG4B inh: ATG4B (human) cysteine protease inhibition; Q9Y4P1; ATG4B cleavage of LC3-PLA2, NBD-HPC fluorescence, 1 h; inhibition, % at 8.33 µM; hit rate 0.51% among 340,000; AID 504462; in the data active = inhibition above about 40%
# Mot1-301 SUMO: inhibitors of SUMOylation pathway: yeast Mot1-301 growth rescue; S. cerevisiae Mot1-301 growth rescue, ATP luminescence, 38.5C; percent above DMSO median, 100 means doubled; growth rescue, % at 18.8 µM; hit rate 1% among 320,000; AID 2716;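 active = every valid replicate shows activation above 250% relative to neutral control wells; inactive = the rest, any valid replicate at or below 250%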;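 note: OY570 slx delta 5 strain wells were the positive control but not used for scaling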
# NadD inh: inhibitors of Staphylococcus aureus NadD; purified NadD enzyme, colorimetric absorbance read-out; inhibition, % at 20 µM; hit rate 0.78% among 360,000; AID 602399; in the data active = inhibition above about 26%
# Calb FLC: affects C. albicans growth with fluconazole; C. albicans CaCi-2 (fluconazole-resistant clinical isolate) + fluconazole, Alamar Blue growth, 48 h; AID 1979; growth inhibition, % (concentration not given with the values); hit rate 0.57% among 300,000;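 active = growth inhibition above about 58% in most replicates, limit read from the data, passing the limit was not always enough; inconclusive = exactly half the replicates above a set limit; inactive = most replicates below a set limit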;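 note: all wells also contain fluconazole at 8 µg/ml as a sub-toxic cotreatment; 0% = median of DMSO wells and 100% = median of geldanamycin control wells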
# ATG4B conf: confirmation of human ATG4B inhibitors. hit rate 92% among 320. ATG4B protease fluorescent substrate cleavage assay. inhibition, % at 8.33 µM. shares compounds with ATG4B inh; in the data active = inhibition above about 39%
# PLA2 counter: PLA2 (human) inhibition in ATG4B counter-screen; shares compounds with ATG4B inh; inhibition, % at 8.33 µM; purified PLA2, NBD-C6-HPC fluorescence, 45 min; hit rate 66% among 1,600; AID 588402; in the data active = inhibition above about 50%
# Starred values were filed as active, the others as inactive; ? = inconclusive; . = no result shown; ! = not active in a repeat.
SMILES,FAS-TE inh,ATG4B inh,Mot1-301 SUMO,NadD inh,Calb FLC,PLA2 counter,others
O=C(CSc1nnc(-c2ccccn2)o1)Nc1ccc(F)cc1,-5,7,-1,2,6,.,
COc1cccc(CNC(=S)Nc2cccc(Cl)c2C)c1,6,54*,-5,0,-14,65*,
COC1OC(c2ccccc2)=C(c2ccc(C(N)=O)cc2)c2ccc(F)cc21 (stereo not given),7,.,.,0,.,.,
CN(C(=O)CSc1nc2ccccc2o1)C1CCCCC1,1,-1,.,-2,.,.,
COc1ccc(CCC2(C)NC(=O)N(C(C)C(=O)N3c4ccccc4CC3C)C2=O)cc1 (stereo not given),2,-1,-15,-1,.,.,
CCN(Cc1ccccc1)S(=O)(=O)c1ccc(C(=O)N(CCCN(C)C)c2nc3c(C)c(C)ccc3s2)cc1,23,40*,191,0,36,50*,
O=C(COC(=O)CNC(=O)c1ccccc1Cl)NC1CC1,-10,-7,12,0,.,.,
Cc1ccc(C(c2cc(Br)ccc2O)N2CCSCC2)cc1 (stereo not given),22,-5,16,3,12,.,
COc1ccc(Cc2c(C(C)(C)C)nc3c(C)cc(Br)cn23)c(C)c1,-8,.,.,-10,.,.,
Cc1nc(N2CCN(C(=O)c3cccs3)CC2)c2c3c(sc2n1)CCCC3,15,78*,-13,-2,-6,86*,
CCn1c(COc2ccc(Cl)cc2)nnc1SC1CCc2ccccc2C1=O (stereo not given),14,88*,2,2,-3,84*,
O=C1NC(=O)/C(=C\c2ccccc2OCc2ccccc2)S1,2,47*,24,5,?,49,ATG4B conf=59*
CCc1ccc(Nc2ccc(C(N)=O)cc2[N+](=O)[O-])cc1,8,72*,6,-2,1,81*,
COC(=O)C1=C(O)/C(=C\c2ccc(CNS(=O)(=O)c3ccccc3)o2)N=C1C,-9,-3,-8,5,38,.,
O=C1NC(=S)/C(=C\c2ccc(-c3ccccc3Cl)o2)S1,18,65*,-7,28,-7,8,
Cc1ccsc1/C=C1\CCc2ccccc2C1=O,13,46*,-17,-5,-2,68*,
Cc1ccc(C(=O)NC(Cc2cccc(F)c2)C(=O)O)cc1 (stereo not given),2,-2,.,-1,.,.,
CCCCCC(=O)Nc1ccc(-c2csc(C)n2)cc1,0,-3,-14,-8,7,.,
Cc1nc2cc(Oc3nc(NCCN(C)C)nc4ccsc34)ccc2s1,-6,.,.,4,.,.,
Cc1ccccc1CN(CC(=O)Nc1cccc([N+](=O)[O-])c1)S(=O)(=O)c1ccc(Cl)cc1,31,64*,-1,-5,-11,77*,
CN1/C(=C\C(=O)CSc2nnc(NCc3ccccc3)s2)C(C)(C)c2ccccc21,12,42*,18,7,15,38,
O=C(O)c1cc(O)c2c(c1)[C@@H]([C@H]1c3cc(C(=O)O)cc(O)c3C(=O)c3c(O[C@@H]4O[C@H](CO)[C@@H](O)[C@H](O)[C@H]4O)cccc31)c1cccc(O[C@@H]3O[C@H](CO)[C@@H](O)[C@H](O)[C@H]3O)c1C2=O,.,47*,35,.,.,-12,
COCCN1C[C@@H](CO)O[C@@H](n2cnc3c(N4CCN(c5ccccc5)CC4)ncnc32)C1,1,.,.,-4,.,.,
Cc1ccc(NC(=S)NNC(=O)c2cccc([N+](=O)[O-])c2)cc1Cl,38,77*,230,7,17,78*,
Cc1c(Cl)cccc1NC(=S)NCc1ccc(F)cc1,12,58*,22,2,-12,69*,
SMILES,FAS-TE inh,ATG4B inh,Mot1-301 SUMO,NadD inh,Calb FLC,PLA2 counter,others
S=C(NCc1ccc(Cl)cc1Cl)NC1CCCCC1,20,44*,645*,-4,-26,55*,
O=c1[nH][nH]c(C(F)(F)F)c1C=Nc1ccccc1,-10,-13,21,5,-7,.,
O=C(Cn1cccc1C(=O)c1ccccc1)NCCc1ccc(Cl)cc1,6,45*,314*,-11,22,53*,
CC1(c2ccc(NC(=O)c3ccccc3F)cc2)CC1(Cl)Cl (stereo not given),26,57*,-9,-7,-19,67*,
CCN(CC(=O)N1CCc2ccccc2C1)S(=O)(=O)c1ccc2ccccc2c1,24,46*,-2,-4,3,41,ATG4B conf=66*
NC(=O)C1CCCc2c1n(Cc1ccccc1)c1ccccc21 (stereo not given),-4,84*,-20,-7,-23,88*,
Cc1cccc(C)c1N1CCN(S(=O)(=O)c2ccc(F)cc2)CC1,22,51*,-1,2,-7,62*,
CC(C)C(NS(=O)(=O)c1cccc2nsnc12)C(=O)N1CCCCC1 (stereo not given),-6,5,5,-5,-1,.,
COc1ccc(C(=O)Nc2cc(C(=O)c3ccccc3)c(C)oc2=O)cc1,10,44*,-14,-5,-1,38,ATG4B conf=69*
C=Cc1ccc(COC(=O)c2cn(CC)c3nc(C)ccc3c2=O)cc1,5,40*,-15,4,2,49,
O=C(Nc1ccc(Cl)cc1)NC1CCCCC1Cc1ccco1 (stereo not given),20,70*,24,-3,1,80*,
CCc1cccc(C)c1NC(=O)COC(=O)c1c2c(nc3ccccc13)/C(=C\c1cccs1)CCC2,23,46*,22,21,-7,47,
CCCCn1c(=O)c(CCC(=O)OCC(=O)NC(C)c2ccccc2)nc2ccccc21 (stereo not given),-2,-15,1,1,-32,.,
CC(CCc1ccccc1)NC(=O)c1ccc(-n2cncn2)c([N+](=O)[O-])c1 (stereo not given),15,-5,1,1,5,.,
O=C(CSc1nc(C2CC2)nc2ccccc12)N1CCc2ccccc21,0,0,.,-2,.,.,
CCCCCCCCCCCCCCCCn1cc[n+](C)c1,-110,48*,115,16,86*!,38,ATG4B conf=50*
c1ccc(-c2ccc(-c3cnc4n3CCCCC4)cc2)cc1,-15,52*,20,4,58,59*,
O=C1CCCC2=C1C(c1ccc(Br)cc1)c1c([nH]c(=S)[nH]c1=O)N2 (stereo not given),-6,-2,-12,6,3,.,
COc1ccc(N=C2S/C(=C\c3ccc(OC(C)C(=O)O)c(OC)c3)C(=O)N2CCc2c[nH]c3ccccc23)cc1 (stereo not given),25,58*,.,20,2,65*,
COCCOc1ccc(C(F)(F)F)cc1NC(=O)CN1C(=O)NC2(CCc3ccccc32)C1=O (stereo not given),25,99*,-18,-6,1,4,
COCCNC(=O)C1(C)CCCN(C(=O)CCc2ccccc2)C1 (stereo not given),-6,.,.,0,.,.,
Oc1ccc(/C=N/Nc2nccnc2Cl)c(O)c1,-4,-10,361,0,42,.,
COc1cccc(C(C)=NNc2ccc([N+](=O)[O-])cc2[N+](=O)[O-])c1OC,14,.,.,2,.,.,
